For 21 compounds, growth inhibition results are on record in PubChem BioAssay (NCI).

Assay [1] in a line: NCI Yeast Anticancer Drug Screen. Data for the rad50 strain (AID 155).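 Further: 0% = growth of vehicle-only cultures of the same strain.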 Particulars: S. cerevisiae rad50 strain growth inhibition; at 50.0 µM; hits give high values. A digest of the protocol: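 Genetically altered yeast (DNA repair pathway); compound treatment; growth inhibition vs vehicle ctrl.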
The nature of assay [2]: NCI Yeast Anticancer Drug Screen. Data for the mec2-1 strain (AID 157). The note with it: S. cerevisiae mec2-1 strain, at 50.0 µM, hits give high values. Put shortly: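 Compounds were applied to mec2-1 yeast cells. Their growth was then compared with that of vehicle-treated cultures to give growth inhibition.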
A short description of assay [3]: NCI Yeast Anticancer Drug Screen. Data for the sgs1 mgt1 strain (AID 161).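 Further: 0% = growth of cultures given vehicle only.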 The note with it: S. cerevisiae sgs1 mgt1 strain, at 50.0 µM, hits give high values. Put shortly: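 Percent growth inhibition was derived by comparing compound-exposed mutant yeast with vehicle-exposed cultures. The strain carries alterations in DNA damage repair.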
Assay [4] is described as follows: NCI Yeast Anticancer Drug Screen. Data for the cln2 rad14 strain (AID 165).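 Further: 0% = growth equal to vehicle treated cultures.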 The note with it: S. cerevisiae cln2 rad14 strain, at 50.0 µM, hits give high values. Put shortly:
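Strain: cln2 rad14 yeast, altered in cell cycle control and DNA damage repair. Read-out: growth inhibition vs vehicle.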

Assay [5] is described as follows: NCI Yeast Anticancer Drug Screen. Data for the bub3 strain (AID 167). Particulars: S. cerevisiae bub3 mutant strain, at 50.0 µM, hits give high values. A digest of the protocol:
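Yeast carrying a defined mutation is treated with each compound, and growth is compared with that of vehicle-exposed cells to give inhibition.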

Assay [6] in a line: NCI Yeast Anticancer Drug Screen. Data for the mlh1 rad18 strain (AID 175). Particulars: S. cerevisiae mlh1 rad18 strain growth inhibition; at 50.0 µM; hits give high values. A digest of the protocol:
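A repair-deficient yeast strain is exposed to test compound, and growth is scored relative to vehicle-treated controls.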

SMILES strings stand for the structures. Compounds without any hit were thinned out: in the full panel of roughly 79,000, 15% have a hit. Values without a mark were called inactive. Calls of active or inactive are those of the source. No stated cut-off is given here; in the data, active means growth inhibition above about 70%; inactive means the rest.

Take `CC(C)CC(=O)Cc1ccccc1`: the growth inhibition is 18.8% in assay [1]; 14.7% in assay [2]; 19.2% in assay [3]; -52.7% in assay [4]; -2.2% in assay [5]; -0.2% in assay [6].

In the case of `Cc1nc(N)nc(C)c1N=Nc1cc(Cl)cc(Cl)c1`, the growth inhibition in assay [1] is -27.1%; in assay [2], 4.15%; in assay [3], -2.2%; in assay [4] it was -32.9%; in assay [5], 10.2%; in assay [6], -7.85%.

Turning to `O=C(COc1cccc(Cl)c1)Nc1ccc(C(=O)CCl)cc1`, the growth inhibition in assay [1] is 23.9%; in assay [2] it was 49.5%; in assay [3], 35.9%; in assay [4], 11.8%; in assay [5], 47%; in assay [6] it was 44.5%.

`Cc1cc(O)c(/C=N/c2nc(-c3ccc([N+](=O)[O-])cc3)cs2)c(=O)o1`: the growth inhibition in assay [1] is 58.1%; in assay [2], 20.9%; in assay [3], 40.8%; in assay [4], 20.1%; in assay [5], -7.7%; in assay [6], 74.1% (active).

`CCCCCCCCCCCCSSC(=S)OC(C)C`: the growth inhibition in assay [1] was 46.7%; in assay [2] it was 37.7%; in assay [3], 45.5%; in assay [4], 16.9%; in assay [5], 43.6%; in assay [6], 44.5%.

`CC(=O)OCC1OC(N2C(c3ccccc3)=CC(c3cccs3)C(C#N)=C2S)C(OC(C)=O)C(OC(C)=O)C1OC(C)=O` (stereo unspecified): the growth inhibition is 27.4% in assay [1]; 28.9% in assay [2]; 40.6% in assay [3]; 18% in assay [4]; 46.2% in assay [5]; 23.3% in assay [6].

Take `COc1ccc(-c2nc(SCC(=O)O)n(-c3ccccn3)c2-c2ccc(OC)cc2)cc1`: the growth inhibition in assay [1] was 70.7% (active); in assay [2] it was 66.5%; in assay [3], 82.3% (active); in assay [4] it was 83.7% (active); in assay [5] it was 42.9%; in assay [6] it was 77.7% (active).

As to `Nc1nc(N)c(N=Nc2cc(Cl)c([N+](=O)[O-])cc2Cl)c(=O)[nH]1`, the growth inhibition in assay [1] was 13.2%; in assay [2], -3.75%; in assay [3], -10.9%; in assay [4], -7.15%; in assay [5], -1.35%; in assay [6], -11.1%.

Regarding `CCOC(=O)Nc1nc(-c2ccc(Br)cc2)cs1`, the growth inhibition in assay [1] was -11.5%; in assay [2], -5.4%; in assay [3] it was -2.1%; in assay [4], -37.6%; in assay [5], 14.1%; in assay [6] it was -17.9%.

Consider `C(=N\Nc1nc2ccccc2s1)/c1cccs1`, for which the growth inhibition was 16.9% in assay [1]; 33% in assay [2]; 23.6% in assay [3]; 16.1% in assay [4]; 36.4% in assay [5]; 29.4% in assay [6].

In the case of `O=C(c1ccccc1)C(c1ccccc1)n1nc2c(c1-c1ccccc1)CCCC2` (stereo unspecified), the growth inhibition in assay [1] was 84.4% (active); in assay [2], 87.2% (active); in assay [3] it was 83.9% (active); in assay [4], 88.4% (active); in assay [5], 86.4% (active); in assay [6] it was 91.4% (active).

In the case of `COC1(OC)CCCc2c1no[n+]2[O-]`, the growth inhibition in assay [1] was -43.4%; in assay [2], -11.3%; in assay [3], -50.2%; in assay [4], -16.7%; in assay [5], 16.5%; in assay [6], -21.2%.

Consider `CC1=NC=C(O)c2ccccc2O1`, for which the growth inhibition in assay [1] is 24.4%; in assay [2], 12.4%; in assay [3], 26.8%; in assay [4], 15.6%; in assay [5], 14.9%; in assay [6], 21.4%.

Regarding `O=C(O)c1ccc(C2C3C=CC(C3)C2[N+](=O)[O-])cc1` (stereo unspecified), the growth inhibition in assay [1] is 6.15%; in assay [2], -18.8%; in assay [3], -20.2%; in assay [4], 5.85%; in assay [5], -12.5%; in assay [6], -35.5%.

As to `CN(C)C(=O)CCOc1ccccc1`, the growth inhibition in assay [1] was 0.55%; in assay [2], -12.6%; in assay [3], -18.9%; in assay [4], -56.3%; in assay [5], -7.05%; in assay [6], -7.2%.

As for `C/C(=N\NC(=S)Nc1cccc2cccc(S(=O)(=O)O)c12)c1ccccn1`, the growth inhibition in assay [1] was 3.4%; in assay [2] it was -0.35%; in assay [3], -18.2%; in assay [4], -5.55%; in assay [5] it was -7.4%; in assay [6] it was 2.85%.

For the compound `CC(=O)Nc1cc(C(C)=O)ccc1O`, the growth inhibition is 0.95% in assay [1]; -0.5% in assay [2]; -3.95% in assay [3]; -32.7% in assay [4]; -14% in assay [5]; 6.6% in assay [6].

`CC(C)(C)C(=O)Cn1nnnc1C(=O)C(C)(C)C`: the growth inhibition in assay [1] was -10.7%; in assay [2], -35.5%; in assay [3], -15.8%; in assay [4] it was -36.9%; in assay [5], -5.85%; in assay [6], -19.4%.

Turning to `COc1ccc(OC)c(CCCCC(N)=O)c1`, the growth inhibition in assay [1] was -19.8%; in assay [2], -8.2%; in assay [3], 7.3%; in assay [4], 1.4%; in assay [5], 0.5%; in assay [6], -9.55%.

In the case of `C/C=C\CCCCC`, the growth inhibition was 13.8% in assay [1]; 9.4% in assay [2]; 15.4% in assay [3]; 24.1% in assay [4]; 34.6% in assay [5]; 10.9% in assay [6].

Turning to `Nc1nc(CCC(=O)Nc2cccc(C(F)(F)F)c2)cc(-c2cccc3ccccc23)n1`, the growth inhibition in assay [1] was -15.2%; in assay [2], 17.4%; in assay [3] it was 29.1%; in assay [4] it was 0.8%; in assay [5], 23.1%; in assay [6], 2.3%.
